Anthrax LF inh2 = Bacillus anthracis LF protease inhibitors, primary screen, biochemical, multiplex microsphere, MLPCN library; actives 0.12% (n = 360,000); inhibition, % at 10 µM; AID 588501, 2011; multiplex microsphere protease cleavage assay; also: plate controls were buffer without enzyme for full effect and enzyme alone for no effect
Target sequence (P15917 whole entry, looked up): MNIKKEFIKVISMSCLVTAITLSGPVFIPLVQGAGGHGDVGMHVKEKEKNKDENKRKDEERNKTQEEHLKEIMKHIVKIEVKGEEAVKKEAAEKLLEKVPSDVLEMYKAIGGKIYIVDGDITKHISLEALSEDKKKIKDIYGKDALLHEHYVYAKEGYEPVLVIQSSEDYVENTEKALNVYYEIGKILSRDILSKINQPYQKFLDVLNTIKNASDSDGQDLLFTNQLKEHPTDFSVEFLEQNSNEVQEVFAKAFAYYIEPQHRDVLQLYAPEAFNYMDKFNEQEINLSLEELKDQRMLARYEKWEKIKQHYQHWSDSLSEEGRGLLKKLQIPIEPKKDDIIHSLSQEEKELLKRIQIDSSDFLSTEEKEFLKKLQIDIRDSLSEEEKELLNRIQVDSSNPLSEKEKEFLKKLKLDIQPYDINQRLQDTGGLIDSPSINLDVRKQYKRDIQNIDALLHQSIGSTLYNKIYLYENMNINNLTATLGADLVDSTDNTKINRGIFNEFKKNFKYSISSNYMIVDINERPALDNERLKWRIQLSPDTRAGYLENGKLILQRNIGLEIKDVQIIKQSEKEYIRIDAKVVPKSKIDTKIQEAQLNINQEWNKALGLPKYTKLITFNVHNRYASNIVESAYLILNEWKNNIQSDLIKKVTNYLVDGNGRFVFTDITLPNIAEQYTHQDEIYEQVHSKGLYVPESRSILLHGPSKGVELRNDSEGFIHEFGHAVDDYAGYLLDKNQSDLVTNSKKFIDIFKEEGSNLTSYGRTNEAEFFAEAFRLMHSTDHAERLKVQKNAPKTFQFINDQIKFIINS
Autofluor counter = counter-screen for toxin protease inhibitors: compound fluorescence; compound autofluorescence counterscreen, microsphere flow cytometry; hits give high values; fluorescence intensity (test concentration not listed); actives 3.1% (n = 360,000); in the data active = fluorescence intensity above about 16000; inconclusive = no clear call, values can overlap the other calls
BoNT F protease = BoNT/F light chain protease inhibitors, primary screen, biochemical, flow cytometry, MLPCN library; Multiplex microsphere protease cleavage assay; actives 0.22% (n = 360,000); Botulinum neurotoxin type F light chain protease (Clostridium botulinum); inhibition, % at 10 µM; AID 588497, 2011; in the data active = inhibition above about 35%, passing the limit was not always enough; inconclusive = no clear call, values can overlap the other calls; also: plate controls were buffer without enzyme for full effect and enzyme alone for no effect
BoNT A protease = BoNT/A light chain protease inhibitors, primary screen, biochemical, flow cytometry, MLPCN library | Botulinum neurotoxin type A light chain protease (Clostridium botulinum A str. ATCC 3502) | inhibition, % at 10 µM | AID 588499, 2011 | multiplex microsphere protease substrate cleavage | actives 0.17% (n = 360,000); also: plate controls were buffer without enzyme for full effect and enzyme alone for no effect
GDH-TPI inh = GDH-TPI coupling enzyme inhibitors, primary screen, artefact control for M. tuberculosis FBA inhibitor project, biochemical, absorbance, full deck. GDH-TPI coupled enzyme counterscreen, NADH absorbance. actives 1.2% (n = 360,000). inhibition, % at 4.8 µM; in the data active = inhibition above about 30%;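 also: 0% = DMSO wells and 100% = wells lacking the enzyme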
Mtb FBA inh = Mtb FBA enzyme inhibitors, primary screen, biochemical, fluorescence, strain H37Rv | Fructose-bisphosphate aldolase (Mycobacterium tuberculosis (strain ATCC 25618 / H37Rv)), … | purified M. tuberculosis FBA, fluorescence read-out | inhibition, % at 1 µM | actives 2.3% (n = 360,000); in the data active = inhibition above about 27%;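 also: 0% = vehicle and 100% = reference inhibitor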
The depositor's hits bear a star; u = inconclusive; x = no result given; + = active, no number. Only some compounds are listed: those with a hit (about 6.6% of all), similar ones and a draw of the others. Rule as the data show it, unless noted: active = inhibition above about 30%; inconclusive = no clear call, values can overlap the other calls; inactive = below that.

SMILES | Anthrax LF inh2 | Autofluor counter | BoNT F protease | BoNT A protease | GDH-TPI inh | Mtb FBA inh
O=C(c1ccc([N+](=O)[O-])cc1)N1CCN(Cc2ccccc2[N+](=O)[O-])CC1 | -1 | 2670 | 6 | 0 | 5 | -3
O=C(CSc1nnc2ccc(-c3ccccn3)nn12)Nc1ccccc1F | -2 | 5432 | -1 | 2 | -5 | 0
CN(Cc1ccccc1)C(=O)c1cnc2n(c1=O)CCS2 | 1 | 19652* | 4 | u | -3 | 0
O=C1/C(=C/c2cccc([N+](=O)[O-])c2)CCc2ccccc21 | -4 | 2014 | 16 | 2 | 13 | 1
Cc1ccccc1NC(=S)N1CCN(c2ccccc2Cl)CC1 | -4 | 3528 | 12 | -1 | -6 | -4
Fc1cc2nc(-c3ccncc3)[nH]c2cc1F | -5 | 3307 | -7 | -1 | 1 | 127*
COCCNC(=O)CNC(=O)c1nn(-c2ccc(OC)c(Cl)c2)c(=O)c2ccccc12 | 1 | 2927 | -19 | -1 | 13 | 0
CC(C)(C)c1cc(C(=O)Nc2cccc3ccccc23)ccn1 | 9 | 6897 | -8 | -1 | 8 | -2
COc1ccc2oc(C(=O)OCC(=O)N(Cc3ccccc3)C(C)C)c(C)c2c1 | 3 | u | -10 | -4 | 5 | 17
CC(C)(C)NC(=O)CSc1nnc(-c2ccccc2)c(-c2ccccc2)n1 | 3 | 3959 | u | 0 | 6 | 1
CC(=O)Nc1ccc(Oc2cnc3ccccc3n2)cc1 | 0 | 24151* | 1 | 0 | 1 | -1
Nc1c(Cl)ncnc1N/N=C/c1cccc(O)c1 | 1 | 4252 | 2 | 0 | 42* | -2
CCCCOC(=O)CCc1nc2ccccc2[nH]c1=O | 3 | 18710* | 12 | 9 | 9 | 6
CC1(c2nnnn2-c2ccc3c(c2)OCCO3)CCC(=O)N1CCCN1CCOCC1 (configuration not stated) | 1 | 5295 | -7 | 0 | x | x
O=C(Cn1cnc2ccccc21)c1ccccc1 | -9 | 3787 | u | u | 15 | -3
COc1cccc(C(=O)Oc2c(CN3CCOCC3)cc(Cl)c3cccnc23)c1 | -2 | 22802* | -1 | 1 | -1 | 0
CN1c2ccccc2-c2nc3ccccc3n2C1c1ccncc1 (configuration not stated) | 7 | 4643 | -15 | 0 | 20 | 12
N#CC(C(=O)Nc1ccc(Cl)c(Cl)c1)=C1Nc2ccccc2N1 | 0 | 4850 | -13 | 0 | 32* | 7
O=C(C1CCC(=O)N1Cc1ccc(F)cc1)N1CCC2(CC1)OCCO2 (configuration not stated) | -1 | 2815 | 2 | 0 | -1 | -1
O=c1c2cc(N3CCOCC3)ccc2[nH]c(=S)n1CCCN1CCCC1 | 0 | 10120 | -1 | 1 | 27 | 5
CN1C(c2ccc(F)cc2)=CS/C1=C(\C#N)c1nnc2n1-c1ccccc1SC2 | 4 | 8929 | -4 | 3 | 34* | 0
Cc1cc(OCc2ccccc2)ccc1/C(O)=C1/C(=O)C(=O)N(Cc2cccnc2)C1c1ccncc1 (configuration not stated) | x | x | x | x | 38* | 2
O=C(NCc1ccco1)c1ccccc1-c1ccccc1 | -4 | 22200* | 3 | 1 | -4 | -4
Cc1ccc(NC(=O)C2CCN(S(=O)(=O)c3ccc(F)cc3)CC2)cc1 | -1 | 23704* | -4 | -1 | 1 | 1
CCc1ccc([C@@H]2C[C@H]3[C@@H](CN2S(=O)(=O)c2ccc(C)cc2)C(=O)C[C@@H](c2ccc(C)cc2)N3S(=O)(=O)c2ccc(C)cc2)cc1 | 4 | 2931 | 0 | 0 | 2 | -1
SMILES | Anthrax LF inh2 | Autofluor counter | BoNT F protease | BoNT A protease | GDH-TPI inh | Mtb FBA inh
O=C(O)c1nn(CCOc2c(Cl)cccc2Cl)c(=O)c2ccccc12 | 9 | 3602 | -8 | 1 | 5 | 7
O=C(NCCc1ccccc1)c1coc(=O)c(Br)c1 | -1 | 3123 | 17 | 0 | 41* | 24
CCC12CC3CC(C1)CC(C(=O)Nc1nn[nH]n1)(C3)C2 | -7 | 23265* | 2 | u | 6 | -1
CC(=O)Nc1ccc(OCCOc2ccc(NC(C)=O)cc2)cc1 | -5 | 3946 | 13 | -3 | 1 | -1
COc1ccc(/C=N/NC(=O)c2cccc([N+](=O)[O-])c2)cc1O | 2 | 4693 | -1 | 0 | 32* | -2
COc1cccc2[nH]c3ccccc3c(=O)c12 | 1 | 3653 | u | 2 | 1 | 135*
Cc1ccc(C(=O)N2N=C(c3ccccc3O)CC2c2ccccc2)cc1 (configuration not stated) | 17 | 2967 | 9 | -2 | 4 | 3
Cc1ccc(C)c(N2CCN(C(=S)Nc3ccc4nc(N5CCN(C)CC5)cc(C)c4c3)CC2)c1 | -6 | 3779 | 2 | 1 | 9 | 15
N#CC(C(=S)Nc1ccccc1)c1nc2ccccc2[nH]1 (configuration not stated) | -11 | 4252 | u | -2 | 62* | -1
COc1ccccc1C(=O)Nc1ccc2c(c1)n(C)c(=O)n2C | 6 | 4076 | u | 1 | -6 | 2
COC(=O)c1ccc(Nc2c([N+](=O)[O-])ccc3nonc23)cc1 | -10 | 3480 | 1 | -4 | -2 | -4
CCn1[nH]c(=O)c(=Nc2c(C)n(C)n(-c3ccccc3)c2=O)cc1-c1ccc(Cl)cc1 | 0 | 22167* | 2 | 2 | 3 | 1
O=C1OCCN1C(=O)[C@H]1[C@H](c2ccccc2)C(c2ccccc2)=NN1c1ccc(Br)cc1 | -3 | 4170 | -8 | 0 | 16 | 43*
FC(F)(F)c1ccc(/C=N/n2c(C3CCCCC3)n[nH]c2=S)cc1 | -10 | 3012 | -2 | -1 | 3 | -1
CC1(C)Cc2c(c(N3CCOCC3)nc3sc4c(NCCN)ncnc4c23)CO1 | 4 | 5029 | -10 | 2 | 47* | 12
COc1cc(OC)c(C2=NOC(C(=O)NCc3cccnc3)C2)cc1Cl (configuration not stated) | 8 | 3412 | 14 | 2 | -9 | 0
O=C(Nc1ccccn1)c1ccc2ccccc2c1O | -24 | 3050 | -10 | -2 | 11 | 11
CCCN(CCO)Cc1cccc(Cl)c1 | 2 | 16966* | -2 | -1 | 4 | 0
O=c1[nH]c(O)c(C=NC2CCCCC2)c(=O)[nH]1 | 37* | 3857 | u | -12 | 10 | 0
CCn1c(CCn2ccnc2C)n[nH]c1=S | -9 | 18972* | 6 | u | -3 | 3
CC(C)(C)c1nnc(N/N=C/c2ccccc2O)n(N)c1=O | -3 | 10982 | -9 | -3 | 36* | 0
O=C1CC(CCC(=O)NC2CC2)c2ccccc2N1 (configuration not stated) | 0 | 20432* | 2 | 1 | -1 | 6

Screens: PubChem BioAssay, several laboratories
